Assay [1] in a line: qHTS assay to identify small molecule agonists of the estrogen receptor alpha (ER-alpha) signaling pathway in the presence of an antagonist - cell viability counter screen (AID 1259386).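 Also: cells exposed to compounds for 22 h at 37 °C before the viability read; nearly all actives have a fitted effect of over 30% in size.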 Also: potency is read from the fitted curve at half-maximal effect. An outline of the steps:
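Read-out: CellTiter-Fluor fluorescence after 1hr reagent incubation, measured in the same wells as the luciferase readout. VM7Luc4E2 cells were exposed to 15 compound concentrations with 10.0nM ICI-182,780 for 22hr at 37C.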
(Quantitative high-throughput screening tests each substance at several concentrations.)

Assay [2] addresses Progesterone receptor (Homo sapiens) (UniProt P06401). In words: qHTS assay to identify small molecule antagonists of the progesterone receptor (PR) signaling pathway (AID 1346795; active = well fitted inhibition curve with a large enough effect in the signal ratio in the repeat runs, not every such curve was filed as active; the % refers to the signal ratio; also: potency is read from the fitted curve at half-maximal effect). An outline of the steps:
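Antagonist mode: compounds tested against 1 nM (final) promegestone stimulation in HEK293T cells expressing PR-UAS-bla reporter, 16 hr at 37C, 5% CO2; beta-lactamase activity detected via B/G FRET substrate after 2 hr at room temperature.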

Assay [3] in a line: qHTS assay to identify small molecule antagonists of the progesterone receptor (PR) signaling pathway - cell viability counter screen (AID 1346798). Also: nearly all actives have a fitted effect of over 50% in size. Also: potency is read from the fitted curve at half-maximal effect. In short, it runs like this: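 Counter screen for cytotoxicity: viability of PR-UAS-bla HEK293T cells was measured with CellTiter-Glo luminescence following 16 hr compound exposure in the presence of R5020.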
Assay [4] in a line: qHTS assay to identify small molecule antagonists of the TGF-beta/Smad signaling pathway - cell viability counter screen (AID 1346824). Also: nearly all actives have a fitted effect of over 50% in size. Also: potency is read from the fitted curve at half-maximal effect. An outline of the steps:
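Cytotoxicity counter-screen run in the same wells as the beta-lactamase Smad reporter read: CellTiter-Glo luminescence after 30 min at room temperature. HEK 293T SBE-bla cells had 5 hr compound exposure at 37 C with TGF-beta1 (0.25 ng/mL stock).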

A short description of assay [5]: qHTS assay to identify small molecule agonists of the TGF-beta/Smad signaling pathway (AID 1346859; active = well fitted activation curve with a large enough effect in the signal ratio in the repeat runs, not every such curve was filed as active; the % refers to the signal ratio; also: series mostly up to about 77 µM). In short, it runs like this:
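Reporter line: HEK 293T with stably integrated SBE-controlled beta-lactamase. Compound exposure lasts 5 hr at 37 C and 5% CO2; substrate loading follows for 2 hr at room temperature, with emission read at 460 and 530 nm.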

Assay [6] has as its target Thyrotropin-releasing hormone receptor (Homo sapiens) (UniProt P34981). In words: qHTS assay to identify small molecule antagonists of the thyrotropin-releasing hormone receptor (TRHR) signaling pathway (AID 1346877; active = well fitted inhibition curve with a large enough effect in the repeat runs, not every such curve was filed as active; also: potency is read from the fitted curve at half-maximal effect). An outline of the steps:
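HEK293/TRHR cells, 18 h, 37 °C; Ca2+ dye 2 h; cpd 5 min RT; TRH 1 nM final; fluorescence read 3 min, 1 s intervals; 15 concs, triplicate.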

Assay [7] shares this target. The assay can be described thus: qHTS assay to identify small molecule agonists of the thyrotropin-releasing hormone receptor (TRHR) signaling pathway (AID 1346891; calls by dose curve; also: potency is read from the fitted curve at half-maximal effect;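 as to activation: HEK293 cells expressing TRHR with calcium dye readout; series mostly up to about 58 µM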). In short, it runs like this: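 Cells: TRHR-Hek293, seeded and incubated 18 h. Dye loading: 2 h at 37 °C. Compound added from DMSO stock by pin tool. Read-out: kinetic calcium fluorescence over 3 min.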
Assay [8] in a line: Human pregnane X receptor (PXR) small molecule agonists, qHTS cell viability counter screen (AID 1346977). Also: nearly all actives have a fitted effect of over 50% in size. Also: potency is read from the fitted curve at half-maximal effect. In short, it runs like this:
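Cytotoxicity counter screen run in the same wells as the PXR luciferase assay, using PXR-Luc HepG2 cells in charcoal-stripped serum medium. Viability: CellTiter-Fluor fluorescence after 24hr compound treatment.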

The nature of assay [9]: Caspase-3/7 induction in HepG2 cells by small molecules, qHTS assay (AID 1346978). Also: nearly all actives have a fitted effect of over 15% in size. Also: potency is read from the fitted curve at half-maximal effect. An outline of the steps: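 Caspase-3/7 induction was measured by Caspase-Glo 3/7 luminescence (30 min, room temperature) after a 17 hr compound exposure of wild-type HepG2 cells seeded at 2,000 per well and pre-incubated 5 hr.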
The nature of assay [10]: Caspase-3/7 induction in CHO-K1 cells by small molecules, qHTS assay (AID 1346980). Also: nearly all actives have a fitted effect of over 15% in size. Also: potency is read from the fitted curve at half-maximal effect. In short, it runs like this: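 Luminescent Caspase-Glo 3/7 read (30min, room temperature) quantified apoptosis induction. Cells were wild-type CHO-K1, treated with compound for 17hr at 37 C and 5% CO2.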
A short description of assay [11]: Caspase-3/7 induction in HepG2 cells by small molecules, qHTS cell viability counter screen (AID 1346981). Also: nearly all actives have a fitted effect of over 30% in size. Also: potency is read from the fitted curve at half-maximal effect. An outline of the steps:
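Fluorescence read-out of live-cell protease activity (CellTiter-Fluor) after 1 hr with reagent. This was measured in the same wells as the caspase-3/7 luminescence, on HepG2 cells exposed to DMSO-dissolved compounds for 16 hr at 37 C.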

For assay [12], the target named is Nuclear receptor subfamily 1 group I member 2 (Homo sapiens) (UniProt O75469). The assay can be described thus: Human pregnane X receptor (PXR) small molecule agonists, qHTS assay (AID 1346982). Also: nearly all actives have a fitted effect of over 35% in size. Also: potency is read from the fitted curve at half-maximal effect. In short, it runs like this:
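HepG2 PXR-Luc reporter line, 5% charcoal-stripped FBS; 5 hr pre-incubation, compound (DMSO) 24 hr at 37 C/5% CO2; ONE-Glo 30 min RT; luminescence read-out.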

For assay [13], the target named is Acetylcholinesterase (Homo sapiens) (UniProt P22303). In words: Acetylcholinesterase (AChE) small molecule antagonists: colormetric cell-based qHTS assay (AID 1347395; calls by dose curve; also: nearly all actives have a fitted effect of over 30% in size; also: potency is read from the fitted curve at half-maximal effect). In short, it runs like this: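 Cells (SH-SY5Y, 2,000 per well) are seeded and left overnight at 37 C. Compound is added for 30 min, then DTNB and acetylthiocholine for a further 90 min at 37 C before absorbance-based thiocholine detection.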

Assay [14] can be described thus: qHTS assay to identify small molecule agonists of the TGF-beta/Smad signaling pathway - cell viability counter screen (AID 1346829). Also: nearly all actives have a fitted effect of over 45% in size. Also: potency is read from the fitted curve at half-maximal effect. An outline of the steps:
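After overnight seating at 37 C and 5% CO2, reporter cells got compounds for 5 hr and FRET substrate for 2 hr; cell viability then came from CellTiter-Glo luminescence.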

Assay [15] in a line: qHTS assay to identify small molecule agonists of the progesterone receptor (PR) signaling pathway - cell viability counter screen (AID 1346799; calls by dose curve; also: nearly all actives have a fitted effect of over 45% in size; also: potency is read from the fitted curve at half-maximal effect). An outline of the steps: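 Cells (PR-UAS-bla HEK293T) are plated at 3,000/well in 2% charcoal-stripped FBS medium, rested 6 hr, dosed and incubated 16 hr at 37C. CellTiter-Glo is then added and luminescence measured after 30 min at room temperature.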

Assay [16] can be described thus: Caspase-3/7 induction in CHO-K1 cells by small molecules, qHTS cell viability counter screen (AID 1346979). Also: nearly all actives have a fitted effect of over 35% in size. Also: potency is read from the fitted curve at half-maximal effect. In short, it runs like this: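 Cytotoxicity counter screen run in parallel with the caspase-3/7 assay: CHO-K1 cells, 16hr compound treatment at 37C, then CellTiter-Fluor for 1hr before fluorescence reading.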

Records with an inconclusive call do not appear. Activity calls are given as the source filed them. Unless noted, calls follow the shape of the dose curve; as a rule, active = well fitted curve in the direction sought with a large enough effect in the repeat runs; inconclusive = weak or mixed curves; inactive = no such curve, though single readings can be large; an effect the other way counts as inactive or inconclusive.

Chain of Acetylcholinesterase (Homo sapiens) (P22303 whole entry, looked up): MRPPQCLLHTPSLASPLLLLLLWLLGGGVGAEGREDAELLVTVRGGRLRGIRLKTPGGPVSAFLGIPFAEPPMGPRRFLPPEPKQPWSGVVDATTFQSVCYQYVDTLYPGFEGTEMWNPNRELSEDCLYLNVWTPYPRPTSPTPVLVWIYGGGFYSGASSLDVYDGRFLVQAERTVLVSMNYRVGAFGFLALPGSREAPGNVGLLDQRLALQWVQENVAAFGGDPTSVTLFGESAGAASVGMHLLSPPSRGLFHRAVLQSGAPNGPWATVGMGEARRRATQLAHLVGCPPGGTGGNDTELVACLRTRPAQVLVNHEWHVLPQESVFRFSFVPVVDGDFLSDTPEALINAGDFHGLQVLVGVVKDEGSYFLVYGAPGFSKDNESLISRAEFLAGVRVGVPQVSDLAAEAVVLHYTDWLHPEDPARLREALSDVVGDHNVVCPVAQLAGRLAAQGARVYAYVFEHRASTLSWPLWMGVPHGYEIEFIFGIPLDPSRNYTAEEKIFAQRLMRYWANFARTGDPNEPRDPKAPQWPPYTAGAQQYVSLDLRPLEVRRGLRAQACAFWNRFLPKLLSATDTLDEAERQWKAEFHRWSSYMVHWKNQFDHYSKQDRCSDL
Chain of Progesterone receptor (Homo sapiens) (P06401 whole entry, looked up): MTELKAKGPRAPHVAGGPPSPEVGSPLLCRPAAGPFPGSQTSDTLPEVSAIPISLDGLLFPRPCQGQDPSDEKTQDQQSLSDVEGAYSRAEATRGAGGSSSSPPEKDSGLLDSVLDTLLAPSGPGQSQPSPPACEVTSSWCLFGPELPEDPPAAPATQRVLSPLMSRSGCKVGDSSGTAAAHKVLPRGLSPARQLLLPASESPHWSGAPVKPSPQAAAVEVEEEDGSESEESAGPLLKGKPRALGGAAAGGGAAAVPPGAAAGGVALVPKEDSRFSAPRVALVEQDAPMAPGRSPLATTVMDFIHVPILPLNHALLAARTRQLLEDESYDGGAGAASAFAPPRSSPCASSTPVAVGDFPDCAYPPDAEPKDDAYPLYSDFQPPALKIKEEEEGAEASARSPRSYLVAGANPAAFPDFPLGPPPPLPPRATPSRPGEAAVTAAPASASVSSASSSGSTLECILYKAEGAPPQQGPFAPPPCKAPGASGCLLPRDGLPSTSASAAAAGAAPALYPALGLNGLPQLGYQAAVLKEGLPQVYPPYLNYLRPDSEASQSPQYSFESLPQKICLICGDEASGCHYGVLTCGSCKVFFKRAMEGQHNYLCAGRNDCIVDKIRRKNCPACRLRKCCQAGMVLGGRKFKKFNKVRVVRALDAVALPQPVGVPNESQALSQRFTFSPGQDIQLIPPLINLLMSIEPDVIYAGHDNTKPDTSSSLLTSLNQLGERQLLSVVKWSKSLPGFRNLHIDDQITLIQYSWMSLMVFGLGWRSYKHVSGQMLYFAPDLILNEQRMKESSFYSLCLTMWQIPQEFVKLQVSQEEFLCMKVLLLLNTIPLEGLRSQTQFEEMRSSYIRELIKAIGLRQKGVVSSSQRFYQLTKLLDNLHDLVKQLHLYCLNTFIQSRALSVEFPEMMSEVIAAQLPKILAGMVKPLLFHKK
Chain of Thyrotropin-releasing hormone receptor (Homo sapiens) (P34981 whole entry, looked up): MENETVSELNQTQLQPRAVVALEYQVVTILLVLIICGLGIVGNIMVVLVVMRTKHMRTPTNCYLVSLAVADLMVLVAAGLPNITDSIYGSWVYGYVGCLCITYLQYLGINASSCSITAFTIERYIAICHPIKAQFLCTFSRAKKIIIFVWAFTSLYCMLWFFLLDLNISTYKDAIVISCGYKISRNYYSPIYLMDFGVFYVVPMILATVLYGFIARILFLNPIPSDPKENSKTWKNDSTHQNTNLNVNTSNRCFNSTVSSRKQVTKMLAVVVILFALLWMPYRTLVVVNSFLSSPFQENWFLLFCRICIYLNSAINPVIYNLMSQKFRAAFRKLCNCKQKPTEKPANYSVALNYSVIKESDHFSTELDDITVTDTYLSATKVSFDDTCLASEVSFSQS
Chain of Nuclear receptor subfamily 1 group I member 2 (Homo sapiens) (O75469 whole entry, looked up): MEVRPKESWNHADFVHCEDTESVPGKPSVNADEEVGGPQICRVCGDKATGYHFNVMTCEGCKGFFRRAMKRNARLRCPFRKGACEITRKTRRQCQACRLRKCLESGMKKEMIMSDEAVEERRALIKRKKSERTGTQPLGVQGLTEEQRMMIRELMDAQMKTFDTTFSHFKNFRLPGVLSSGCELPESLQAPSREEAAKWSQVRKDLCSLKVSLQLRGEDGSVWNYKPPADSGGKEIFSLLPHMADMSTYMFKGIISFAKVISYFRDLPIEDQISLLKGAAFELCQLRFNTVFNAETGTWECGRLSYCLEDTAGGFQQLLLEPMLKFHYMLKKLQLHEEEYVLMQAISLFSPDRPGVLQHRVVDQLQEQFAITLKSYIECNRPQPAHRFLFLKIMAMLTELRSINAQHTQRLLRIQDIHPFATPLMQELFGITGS

Take `COP(=S)(OC)Oc1ccc([N+](=O)[O-])c(C)c1`: the Potency result in assay [1], in assay [3], in assay [4], in assay [6], in assay [7] and in assay [8] was “inactive” each time. Further, the Potency entry in assay [9], in assay [10], in [11] and in [12] was “inactive” throughout. Moreover, the Potency in [2] is 6.11 µM (active); in assay [13], 35.6 µM (active). Besides, the call in assay [5] was inactive.
Consider `COP(=O)(OC)O/C(=C\Cl)c1cc(Cl)c(Cl)cc1Cl`, for which the Potency result in [1], in assay [3], in assay [4], in [14], in assay [6] and in [7] was “inactive” in each case. Besides, the Potency result in assay [8], in [9], in assay [10] and in [11] was “inactive” throughout. In addition, the figures for the Potency in assay [2] and in [12] were 6.86 µM (active) and 54.5 µM (active), respectively. The result in assay [5] was inactive.
As to `CC(O)C(=O)[O][Hg][c]1ccccc1` (configuration not stated), the Potency in [1] is 12.2 µM (active); in [3], 4.86 µM (active); in assay [15] it was 4.86 µM (active); in [4] it was 9.77 µM (active); in assay [14], 17.4 µM (active); in [8], 1.93 µM (active). For the same compound, the Potency was 1.09 µM (active) in [16] and 4.86 µM (active) in assay [11]. Also, the Potency result in assay [9], in assay [10], in assay [12] and in assay [13] was “inactive” in each case.
As for `N#Cc1c2ccccc2cc2ccccc12`, the Potency result in assay [1], in [3], in assay [15], in assay [4], in [14] and in [8] was “inactive” in each case. Besides, the Potency entry in assay [9], in [10] and in [13] was “inactive” throughout. Also, the Potency in [12] was 27.3 µM (active).
As to `CC#C[C@]1(O)CC[C@H]2[C@@H]3C[C@H](C)C4=CC(=O)CC[C@]4(C)[C@H]3CC[C@@]21C`, the Potency entry in [1], in assay [2], in assay [4], in assay [14], in [7] and in assay [8] was “inactive” in each case. The Potency entry in assay [9], in [10], in assay [11] and in assay [13] was “inactive” each time. Also, the compound was classed as inactive in assay [5]. In [12], the Potency was 23.7 µM (active).
Regarding `CC[N+]1(CC)CCC(OC(=O)C(O)(c2ccccc2)c2ccccc2)C1` (configuration not stated), the Potency result in assay [1], in assay [2], in [3], in [4], in assay [14] and in assay [6] was “inactive” each time. Besides, the Potency entry in assay [7], in [8], in assay [9], in [16], in [10] and in [11] was “inactive” each time. The Potency result in [12] and in assay [13] was “inactive” throughout. Further, the outcome in [5] was inactive.
In the case of `c1csc(-c2ccc(-c3cccs3)s2)c1`, the Potency entry in assay [1], in assay [3], in assay [15], in assay [4], in assay [6] and in assay [7] was “inactive” throughout. Also, the Potency entry in assay [9], in assay [10], in assay [11] and in assay [13] was “inactive” in each case. Moreover, the Potency in assay [12] is 19.3 µM (active).
As to `[F][Sn]([c]1ccccc1)([c]1ccccc1)[c]1ccccc1`, the Potency in [1] is 10.9 µM (active); in assay [3], 1.37 µM (active); in assay [15], 1.54 µM (active); in [4] it was 1.38 µM (active); in assay [14] it was 1.23 µM (active); in [6] it was 3.38 µM (active). The Potency is 4.36 µM (active) in [7]; 0.0863 µM (active) in [8]; 0.193 µM (active) in assay [9]; 0.0433 µM (active) in [16]; 0.0611 µM (active) in [10]; 1.22 µM (active) in assay [11]. The Potency in [12] is 0.077 µM (active). Further, in [13], the Potency result was “inactive”.
Consider `CCOP(=S)(OCC)Oc1cc(C)nc(N(CC)CC)n1`, for which the Potency entry in assay [1], in assay [15], in assay [4], in [14], in [6] and in assay [7] was “inactive” throughout. Besides, the Potency result in [8], in [9], in assay [10] and in assay [11] was “inactive” throughout. For the same compound, the result in assay [5] was inactive. For the same compound, in [12], the Potency is 17.2 µM (active).

The values above are taken from PubChem BioAssay (Tox21).
